From PubChem
Shown are actives, neighbours in structure and some others; about 1.8% of the full set was active somewhere.
PABP1 MLLE inh – inhibitors of microRNA-mediated deadenylation, human PABP1 MLLE binding. inhibition, % at 20 µM. 360,000 tested, 0.36% active. GST-MLLE / FITC-PAM2 fluorescence polarization. AID 588489. P11940; in the data active = inhibition above about 35%, passing the limit was not always enough;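 also: plate controls were DMSO wells with GST-MLLE for no effect and wells lacking GST-MLLE protein for full effect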
EBV gp42 inh – inhibitors of Epstein-Barr virus glycoprotein 42. Q1HVG2. Fluorescence polarization binding assay, mP read-out. inhibition, % (tested at 21.74 µM). 220,000 tested, 0.42% active. AID 1085; in the data active = inhibition above about 50%
Target sequence (Q1HVG2 whole entry, looked up): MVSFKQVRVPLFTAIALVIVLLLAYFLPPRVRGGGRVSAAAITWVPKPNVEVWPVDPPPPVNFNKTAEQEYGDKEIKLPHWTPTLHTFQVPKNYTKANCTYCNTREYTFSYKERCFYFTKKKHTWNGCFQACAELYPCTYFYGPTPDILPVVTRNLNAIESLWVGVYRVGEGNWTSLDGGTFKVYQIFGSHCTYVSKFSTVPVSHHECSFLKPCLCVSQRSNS
MEX-5 binding – C. elegans MEX-5 TCR-2 RNA binding activity. Q9XUB2. MEX-5/FITC-TCR2 RNA binding, fluorescence polarization; active compounds read low. activity score (negative = inhibition of binding), % at 10 µM. 300,000 tested, 0.38% active. AID 1832;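 active = inhibition past about -25% in most replicates, and total fluorescence under double the plate's negative control median, limit read from the data; inconclusive = replicates evenly split on the limit, or fluorescence at least double controls; inactive = too little inhibition in most replicates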;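 also: 0% = DMSO and -100% = 5 µM competing unlabeled TCR2 RNA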
PABP FP inh – blocks human PABP binding to poly(A) RNA. P11940. fluorescence polarization. calls only at 35 µM. 290,000 tested, 1% active;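 also: calls also rest on retests at 20 µM and on dose response follow-up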
eIF4H inh – inhibitors of RNA binding by human eIF4H; Q15056; eIF4H fluorescence polarization binding assay; inhibition, % at 35 µM; 290,000 tested, 0.94% active; AID 2012;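 also: calls also rest on retests at 20 µM and on dose response follow-up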
Starred values were filed as active, the others as inactive; i = inactive; ? = inconclusive; nt = no result given; + = active, no number. Unless noted, no rule for the calls is given here.

SMILES | PABP1 MLLE inh | EBV gp42 inh | MEX-5 binding | PABP FP inh | eIF4H inh
Oc1c(C(c2ccccc2)N2CCCCC2)sc2ncnn12 (stereo not drawn) | -7 | -1 | -3 | i | -6
O=C(NCc1ccc(Cl)cc1)c1ccc(-c2ccc(F)c(F)c2)c2ccoc12 | 8 | nt | nt | nt | nt
Oc1c(C(c2ccco2)N2CCOCC2)sc2ncnn12 (stereo not drawn) | 8 | -16 | -5 | + | 130
CC(C)Cc1cc(C(=O)Nc2ccc(F)cc2F)no1 | -12 | -3 | 0 | i | 1
COc1ccc(/C=C2/CCC(CN3CCOCC3)C2=O)cc1 (stereo not drawn) | 19 | nt | nt | nt | nt
O=[N+]([O-])c1cccc(C=Nc2cccc3ccccc23)c1O | 19 | nt | -6 | i | 42
COc1ccc(C(=O)NC2(C(F)(F)F)N=C3SCCN3C2=O)cc1 (stereo not drawn) | 40* | 12 | 2 | i | -2
Nc1nonc1-c1nc2ccccc2n1CC(=O)N/N=C/c1ccc(-c2cccc(C(=O)O)c2)o1 | 3 | -9 | 3 | + | 86*
NC(=O)C1CCCNC1 (stereo not drawn) | -2 | -13 | 0 | + | 79*
O=C1CCNc2cc3ccccc3cc21 | 24 | 48 | -5 | + | 82*
COc1cccc2c1NC(C(=O)O)C1CC=CC21 (stereo not drawn) | 22 | 63* | -76* | + | 96*
COc1cc(/C=C(/C#N)c2nc(-c3cc4ccccc4oc3=O)cs2)cc([N+](=O)[O-])c1O | nt | 64* | nt | i | 37
CCN(CC)CCN1C(=O)c2cccc3cc(N)cc(c23)C1=O | 105 | 101* | -69* | + | 91*
CC(C)CC(=O)N1CC=CC[C@@H](c2ccc(Cl)cc2)N(Cc2ccc(Cl)cc2)C(=O)[C@@H]1Cc1ccccc1 | -4 | nt | nt | nt | nt
O=C(N/N=C\c1c(O)ccc2ccccc12)c1ccc(S(=O)(=O)N2CCCCC2)cc1 | -155 | -122 | 0 | + | 64*
O=c1[nH]c(=S)[nH]c2c1CN(Cc1ccc(F)cc1)CC2 | 39* | nt | 3 | nt | nt
Cc1cccc(NC(=S)N=Nc2c(O)n(CN3CCOCC3)c3ccccc23)c1C | 38 | -21 | 1 | i | 2
Nc1ncnc2c1ncn2C1OCC(O)C1O (stereo not drawn) | -1 | nt | nt | nt | nt
CN1/C(=C\C(=O)CSc2nnc(NCc3ccccc3)s2)C(C)(C)c2ccccc21 | -56 | -15 | 3 | + | 69*
COc1cc(OC)c(NC(=O)c2ccc3c(SCC(=O)O)c4c(nc3c2)CCCC4)cc1Cl | 1 | 8 | -9 | + | 81*
CCOc1cc(N2CCOCC2)c(OCC)cc1NS(=O)(=O)c1ccc(Cl)s1 | 16 | -8 | 0 | i | 97*
CC1(OC(=O)C2CCCC2)C(=O)C=C2C=C3CCCN3C=C2C1=O (stereo not drawn) | nt | nt | -17 | nt | nt
O=C(NC(=S)N1CCN(C(c2ccccc2)c2ccccc2)CC1)c1ccc(S(=O)(=O)N2CCOCC2)cc1 | 9 | 2 | -1 | i | 5
O=C(CNC(=O)/C=C/c1ccco1)N=Nc1c(O)[nH]c2ccccc12 | 9 | nt | -29* | + | 88*
O=C(CSc1ccc(-c2ccco2)nn1)N1CCCCC1 | 28 | -5 | 0 | + | 95
SMILES | PABP1 MLLE inh | EBV gp42 inh | MEX-5 binding | PABP FP inh | eIF4H inh
Oc1ccc(C[C@H]2CNC(=S)N2C[C@H]2CCCN2C[C@H](Cc2ccccc2)N2C[C@H](Cc3ccc(O)cc3)N(CCc3ccccc3)C2=S)cc1 | 1 | nt | nt | nt | nt
N#C/C(=C\c1cc(Cl)c(OCc2ccc(Cl)cc2)c(Cl)c1)C(N)=O | nt | -14 | 2 | i | -4
O=C1c2cccc3c(O)ccc(c23)C(=O)N1c1ccc(Cl)cc1 | i | nt | -41* | ? | ?
CCN1CCc2nc3ccccc3c(C(=O)Nc3ccc(F)cc3)c2C1 | -5 | -3 | nt | i | 15
CCOc1ccc(CCN2C(=S)N([C@@H](Cc3ccc(O)cc3)CN3CCC[C@@H]3CN3C(=S)NC[C@@H]3CC(C)C)C[C@@H]2Cc2ccc(O)cc2)cc1 | -52 | nt | nt | nt | nt
Cn1cnc(S(=O)(=O)N2CCCCC2c2cc(C(=O)NCc3ccc(F)cc3)no2)c1 (stereo not drawn) | 7 | nt | nt | nt | nt
CC(=O)NC(c1cccc(F)c1)c1nc(-c2ccc(N(C)C)cc2)cs1 (stereo not drawn) | 5 | nt | nt | nt | nt
CC1(C(=O)NS(=O)(=O)c2cccc(OC(F)F)c2)CCN1C(=O)C1CCCCC1 (stereo not drawn) | 6 | nt | nt | nt | nt
CN(C)CCNCCCNc1c2ccccc2nc2cccc([N+](=O)[O-])c12 | 52* | nt | nt | nt | nt
S=C(NCCCN1CCOCC1)NCCCN1CCOCC1 | 41* | -9 | 1 | i | -11
CC(C)Cc1cc(C(=O)Nc2c(F)cc(F)cc2Br)no1 | 11 | -4 | 1 | i | 61*
Cc1ccccc1Oc1ccc2c(c1)[C@@H]1C[C@H](N(C)C(=S)Nc3ccc(F)cc3)[C@H]([C@H](C)O)C(=O)N1CC2 | -53 | nt | nt | nt | nt
CN(C)c1ccc(-c2csc(C(O)c3cccc(Cl)c3)n2)cc1 (stereo not drawn) | -9 | nt | nt | nt | nt
Cc1ccc(C(=O)O)cc1-c1ccc(/C=C2/NC(=O)N(c3ccccc3)C2=O)o1 | -14 | -4 | 0 | + | 79*
O=c1oc(/C=C/c2ccccc2)nc2sc3c(c12)CCC3 | -60 | -91 | -11 | i | -8
O=C(COC(=O)C1CC2C=CC1C2)NCc1ccco1 (stereo not drawn) | -1 | 44 | 1 | + | 93*
Cn1c2ccccc2c2cc(/C=N/NC(=O)c3cc(O)cc(O)c3)ccc21 | 8 | nt | 3 | + | 95*
CCOC(=O)C1=C(CSc2nc3c(cc2C#N)CN(C)CC3)OC(N)=C(C#N)C1c1ccncc1 (stereo not drawn) | 100 | 6 | -51* | i | ?
O=C1c2cccc3cccc(c23)C(=O)N1CCO | 3 | nt | nt | nt | nt
Cc1ccccc1Cn1c(C)c(C(=O)NCCC#N)sc1=O | -6 | nt | nt | nt | nt
N#C/C(=C/c1ccc(F)cc1)c1nnc(NC(=O)c2ccccc2)s1 | -19 | -14 | -3 | + | 88*
Cc1cc(C(=O)O)ccc1-c1ccc(/C=C2\NC(=O)N(Cc3ccccc3Cl)C2=O)o1 | 14 | -34 | -11 | i | 86
O=c1[nH]c(CS(=O)(=O)c2ccccc2)nc2ccccc12 | 13 | -22 | -2 | i | 10
CCOc1cc(C(N)=O)cc(Br)c1OC | 14 | -14 | 1 | i | 8.5*
CC(=O)N1CCc2c(sc(NC(=O)C3CCN(S(=O)(=O)c4cccs4)CC3)c2C(N)=O)C1 | -37 | nt | -3 | nt | nt
SMILES | PABP1 MLLE inh | EBV gp42 inh | MEX-5 binding | PABP FP inh | eIF4H inh
O=c1[nH][nH]c2cc(=O)n(-c3cccc(C(F)(F)F)c3)nc12 | 9 | 0 | -46* | i | 20
CCCCCCC(=O)N(O)C1CC(=O)N(c2ccc(C)cc2)C1=O (stereo not drawn) | 44* | -5 | 1 | i | -9
C=CCN1C(=O)/C(=C2/Sc3ccccc3N2C)SC1=Nc1ccccc1C | 30 | -43 | -3 | i | 23
Cc1nc(S/C(=C/c2ccc(-c3cccc(Cl)c3)o2)C(=O)O)n[nH]1 | -59 | -33 | -35* | i | 41
Cc1ccc2c(c1)N(C(=O)c1ccco1)C(C)(C)c1ssc(=S)c1-2 | 13 | -15 | 2 | + | +
Nc1ccc2nc(CN3CCOCC3)[nH]c2c1 | 0 | -16 | -64* | i | -2
O=C1CC(c2ccccc2)Cc2nc3nc(C(F)(F)F)nn3cc21 (stereo not drawn) | 14 | -12 | -1 | + | 92*
